# Measured values taken from PubChem BioAssay (NCATS).
# Inconclusive results are not listed. Active and inactive are the calls of the source. Calls follow the shape of the dose curve; as a rule, active = well fitted inhibition curve with a large enough effect; inconclusive = small, poorly fitted or top-dose-only effect; inactive = flat fitted curve, though single readings scatter.
# Experiment: P-glycoprotein substrates identified in KB-8-5-11 adenocarcinoma cell line, qHTS therapeutic library screen (AID 1346987); also: nearly all actives have a fitted effect of over 65% in size
# Details: KB-8-5-11 (P-gp overexpressing) viability, CellTiter-Glo, 72 h; series mostly up to 44.5 µM; activity change, negative = cytotoxicity: at the top concentration
# How it was run: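 Luminescence from CellTiter-Glo, read 5 min after addition, quantified survival of KB-8-5-11 (P-gp-overexpressing) cells exposed to compounds for 72 h. AC50 was derived from concentration-response curves.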
# % is scaled to controls: 0 for no effect and ±100 for the full control effect.
SMILES,"activity change, negative = cytotoxicity",outcome
C[C@@H]1O[C@@H](O[C@H]2[C@H](OC(=O)[C@]34CCC(C)(C)C[C@H]3C3=CCC5[C@@]6(C)C[C@H](O)[C@H](O[C@@H]7O[C@H](CO[C@@H]8OC[C@H](O)[C@H](O)[C@H]8O)[C@@H](O)[C@H](O)[C@H]7O)C(C)(C)C6CC[C@@]5(C)[C@]3(C)C[C@H]4O)OC[C@@H](O)[C@@H]2O)[C@H](O)[C@H](O[C@@H]2OC[C@](O)(CO)[C@H]2O)[C@H]1O[C@@H]1OC[C@H](O)[C@H](O[C@@H]2OC[C@@H](O)[C@H](O)[C@H]2O)[C@H]1O (stereo partly drawn),7.52% [at 9.29 µM] (inactive),
CN[C@@H]1[C@@H](O)[C@@H](O[C@@H]2[C@@H](O)[C@H](O[C@H]3O[C@H](CN)[C@@H](O)[C@H](O)[C@H]3O)[C@@H](N)C[C@H]2NC(=O)[C@@H](O)CN)OC[C@]1(C)O,,inactive
NCCOCCOCCNC(=O)Cc1ccc(Nc2nc(NCc3ccc(F)cc3)nc(NCC3CCCCC3)n2)cc1,,inactive
C=C1C(=O)OC2CC(C)=C(C(C)CCCO[C@@H]3O[C@H](CO)[C@@H](O)[C@H](O)[C@H]3O)C(O)C12 (stereo partly drawn),5.68% [at 17.3 µM] (inactive),
CC1=CC(=O)C2C(C)(C)CC(O)CC2(C)C1CO (stereo not drawn),,inactive
C=CC(C)(C)O[C@@H]1O[C@H](CO[C@@H]2OC[C@](O)(CO)[C@H]2O)[C@@H](O)[C@H](O)[C@H]1O,1.56% (inactive),
CC(C)CC(=O)O[C@@H]1OC=C(CO[C@@H]2O[C@H](CO[C@@H]3O[C@H](CO)[C@@H](O)[C@H](O)[C@H]3O)[C@@H](O)[C@H](O)[C@H]2O)[C@H]2C[C@H](O)[C@@H](CO)[C@@H]12,8.35% [at 17.3 µM] (inactive),
C[C@@H]1CC[C@H]2C(C)(C)[C@H](O)[C@H](O)C[C@]2(C)[C@@]12Cc1c(O)cc3c(c1O2)CNC3=O,,inactive
COC1CC(=O)CCC(C)OC(=O)CC1O (stereo not drawn),,inactive
O=C(/C=C/c1c(C(=O)O)[nH]c2cc(Cl)cc(Cl)c12)Nc1ccccc1,9.14% (inactive),
COC1C2=C(COC2=O)C2(C)CCCC(C)(CO)C2C1OC(=O)c1ccccc1 (stereo not drawn),,inactive [at 17.3 µM]
C=C1C2=CC(O)C(C)C1(C)CC/C(C)=C/CCC1(C)OC1C2=O (stereo not drawn),,inactive
CC(C)[C@@H](C)/C=C/[C@@H](C)[C@H]1CC[C@H]2C3=CC=C4C[C@@H](O)CC[C@]4(C)[C@H]3CC[C@]12C,,inactive [at 17.3 µM]
CC1=C(CC(=O)O)c2cc(F)ccc2C1=Cc1ccc(S(C)(=O)=O)cc1,,inactive
COc1ccc(/C=C/C(=O)O[C@H]2[C@@H]3C=CO[C@@H](O[C@@H]4O[C@H](CO)[C@@H](O)[C@H](O)[C@H]4O)[C@@H]3[C@@]3(CO)O[C@@H]23)cc1O,5.83% [at 17.3 µM] (inactive),
C=C/C=C/[C@@H]1OC[C@H](/C=C/C=C/C)[C@H]1O,,inactive [at 93.4 µM]
CC(/C=C/C1(O)C(C)CC(O)CC1(C)C)OC1OC(CO)C(O)C(O)C1O (stereo not drawn),0.557% (inactive),

SMILES,"activity change, negative = cytotoxicity",outcome
COC(=O)[C@H](CC1C=NC=N1)NCC12CC3CC(CC(C3)C1)C2 (stereo partly drawn),7.98% (inactive),
CC(CCC1C(C(=O)O)=CC(=O)CC1(C)C)O[C@@H]1O[C@H](CO)[C@@H](O)[C@H](O)[C@H]1O (stereo partly drawn),0.913% (inactive),
CC(C)(O)C1CC=C(C(=O)OCC2OC(Oc3c(O)cc(C(=O)O)cc3O)C(O)C(O)C2O)CC1 (stereo not drawn),,inactive [at 17.3 µM]
C[C@]1(OC(=O)/C=C/c2ccccc2)C[C@H](O)[C@]2(O)C=CO[C@@H](O[C@@H]3O[C@H](CO)[C@@H](O)[C@H](O)[C@H]3O)C12 (stereo partly drawn),,inactive [at 17.3 µM]
NC(=O)c1cccc(-c2cc(O)cc(OC(=O)NC3CCCCC3)c2)c1,,inactive [at 17.3 µM]
COc1cc(CCc2ccccc2)c(C(=O)O)c2c1CC(C(C)(C)O)O2 (stereo not drawn),5.26% (inactive),
NCCCC[C@H](NC(=O)[C@@H]1Cc2ccccc2CN1C(=O)CCC(=O)c1ccccc1)C(=O)NCC(c1ccccc1)c1ccccc1,,inactive
CC(C)c1ccc(CC(=O)N2CCC[C@@H](c3cccc(OC(C)(C)C(=O)O)c3)C2)cc1,,inactive
CC(c1c[nH]c2ccccc12)C(O)C(=O)O (stereo not drawn),0.377% (inactive),
CCC[C@@H]1C[C@@H](C(=O)N[C@@H]([C@H]2O[C@H](SC)[C@H](O)[C@@H](O)[C@@H]2O)[C@@H](C)O)N(C)C1,,inactive
CC(C)CC(=O)n1cc(C(N)=O)c(=O)cc1C(O)c1ccccc1 (stereo not drawn),5.49% (inactive),
COC(=O)[C@@H]1C2CC3c4[nH]c5ccccc5c4CCN3CC2CC[C@@H]1O (stereo partly drawn),0.704% (inactive),
CN1C(=O)c2ccccc2-n2c(nc3ccccc3c2=O)/C1=C/c1ccccc1,-11.7% (inactive),
COc1ccc([C@H]2Cc3cccc(O)c3C(=O)O2)cc1,-3.39% (inactive),
COCCCNCC1COc2ccccc2O1 (stereo not drawn),,inactive
CC1=C2CC3OC3(C)CCC3OC3(C)CC2OC1=O (stereo not drawn),8.56% (inactive),
